Assay outcomes deposited in PubChem BioAssay by several laboratories.
NCOA1 inh: inhibits human SRC1 coactivator | inhibition, % at 3.6 µM | HEK293 GAL4-SRC1 luciferase reporter, luminescence | Q15788 | AID 588354 | 360,000 tested, 0.12% active;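 active = inhibition above the campaign mean plus 3 SD, with each screening campaign given its own cutoff, cut at about 60% in these data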;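 also: 0% = DMSO treated cells and 100% = gossypol at 36 µM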
LRH-1 inv ag: suppresses constitutive activity of human LRH-1; AID 602396; 360,000 tested, 0.13% active; inhibition, % at 3.6 µM; HEK293T StAR-luciferase reporter, LRH-1 transfected, 24 h;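 active = inhibition above the mean inhibition of all tested compounds plus 3 SD, cut at about 73% in these data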;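 also: 0% = DMSO wells and 100% = reporter-only cells lacking LRH-1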
LGR2 inh: inhibitors of bursicon-induced Drosophila LGR2 receptor cAMP signaling; HEK293 LGR2, CRE-luciferase, bursicon-stimulated, 4 h; inhibition, % at 9.99 µM; 380,000 tested, 0.35% active; AID 720647;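 active = drop in luminescence signal, shown as inhibition above about 50% in the replicate tests, limit read from the data, passing the limit was not always enough; inconclusive = probably only some replicates passing the limit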;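 also: agonist challenge used bursicon conditioned medium at about half maximal strength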
NCOA3 inh: inhibits human SRC3 coactivator. HEK293 GAL4-SRC3 luciferase reporter, luminescence. inhibition, % at 3.6 µM. 360,000 tested, 0.17% active. AID 588352;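 active = inhibition above a per-campaign cutoff, the mean of all compounds plus 3 SD, cut at about 60% in these data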;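 also: 0% = DMSO-treated cells and 100% = gossypol-treated cells at 36 µM; higher means less SRC3-driven luciferase light from the GAL4 reporter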
NCOA2 inhibitor: human SRC2 (NCOA2) inhibition; Q15596; HEK293 GAL4-SRC2 luciferase reporter, luminescence; inhibition, % at 9 µM; 370,000 tested, 0.17% active;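 active = inhibition above the mean inhibition of all tested compounds plus 3 SD, set per campaign, cut at about 52% in these data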;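 also: 0% = DMSO treated cells and 100% = cells given Gossypol at 36 µM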
Target sequence (Q15596 whole entry, looked up, the tested form may be a part): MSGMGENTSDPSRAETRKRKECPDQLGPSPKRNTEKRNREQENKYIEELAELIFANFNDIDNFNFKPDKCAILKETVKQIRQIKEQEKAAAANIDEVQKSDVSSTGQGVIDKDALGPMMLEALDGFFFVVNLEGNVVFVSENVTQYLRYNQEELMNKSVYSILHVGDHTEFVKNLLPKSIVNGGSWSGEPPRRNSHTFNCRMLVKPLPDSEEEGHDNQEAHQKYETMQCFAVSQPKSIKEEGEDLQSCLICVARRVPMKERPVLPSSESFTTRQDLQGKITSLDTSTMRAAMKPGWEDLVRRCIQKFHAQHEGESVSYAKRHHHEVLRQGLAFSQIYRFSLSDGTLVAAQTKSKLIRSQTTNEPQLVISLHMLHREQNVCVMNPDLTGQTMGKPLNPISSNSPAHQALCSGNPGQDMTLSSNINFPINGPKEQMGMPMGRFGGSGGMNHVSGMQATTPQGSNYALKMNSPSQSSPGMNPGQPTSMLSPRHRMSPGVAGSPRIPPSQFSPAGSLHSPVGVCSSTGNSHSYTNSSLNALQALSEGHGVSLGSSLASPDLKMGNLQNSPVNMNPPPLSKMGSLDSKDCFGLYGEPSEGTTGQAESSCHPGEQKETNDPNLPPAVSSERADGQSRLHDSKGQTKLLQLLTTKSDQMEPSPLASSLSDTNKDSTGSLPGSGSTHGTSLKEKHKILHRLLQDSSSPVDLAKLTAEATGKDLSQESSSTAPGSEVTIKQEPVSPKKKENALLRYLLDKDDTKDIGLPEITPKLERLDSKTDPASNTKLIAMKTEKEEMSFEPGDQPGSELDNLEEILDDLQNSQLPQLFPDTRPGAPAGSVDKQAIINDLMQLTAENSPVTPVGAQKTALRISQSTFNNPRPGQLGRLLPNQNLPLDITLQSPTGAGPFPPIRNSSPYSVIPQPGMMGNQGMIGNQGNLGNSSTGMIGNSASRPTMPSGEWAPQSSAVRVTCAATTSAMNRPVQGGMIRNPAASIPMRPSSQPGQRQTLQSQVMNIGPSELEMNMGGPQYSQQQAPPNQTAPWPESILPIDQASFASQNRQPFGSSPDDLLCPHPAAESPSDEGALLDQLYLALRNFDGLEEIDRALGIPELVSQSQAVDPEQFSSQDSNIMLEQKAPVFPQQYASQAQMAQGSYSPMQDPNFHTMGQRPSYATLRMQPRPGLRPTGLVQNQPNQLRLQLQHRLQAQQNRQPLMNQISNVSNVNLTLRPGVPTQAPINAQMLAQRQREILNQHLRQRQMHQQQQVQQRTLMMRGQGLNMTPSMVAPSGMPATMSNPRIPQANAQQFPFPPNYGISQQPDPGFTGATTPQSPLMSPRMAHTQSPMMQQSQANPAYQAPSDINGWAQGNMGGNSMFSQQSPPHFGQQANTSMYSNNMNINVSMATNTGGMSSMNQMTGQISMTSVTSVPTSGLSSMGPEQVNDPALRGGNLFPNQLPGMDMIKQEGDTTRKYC
Active calls of the source: *; ? = inconclusive; · = no result given; ! = not active in a repeat. Shown are actives, neighbours in structure and some others; about 0.48% of the full set was active somewhere.

SMILES	NCOA1 inh	LRH-1 inv ag	LGR2 inh	NCOA3 inh	NCOA2 inhibitor
O=C(Nc1ccc2ncccc2c1)c1cccc(Br)c1	-84	-91	-106	-132	-47
C[C@@H]1CCCCO[C@@H](CN(C)S(=O)(=O)c2ccc(Cl)cc2)[C@H](C)CN([C@H](C)CO)C(=O)c2cc(NS(=O)(=O)c3cccs3)ccc2O1	·	·	3	·	·
C[C@H]1CN([C@@H](C)CO)C(=O)Cc2cc(NS(=O)(=O)c3ccc(Cl)cc3)ccc2O[C@H]1CN(C)C(=O)Nc1ccc2c(c1)OCO2	·	·	7	·	·
CN(C)c1ccc(/C=C(\C#N)c2ccccn2)cc1	-37	-105	93*	-8	23
COc1ccc(CN2CC3(C2)CN(C(=O)CN(C)C)[C@H](CO)c2[nH]c4cc(OC)ccc4c23)cc1	·	·	3	·	·
C[C@@H]1CN([C@@H](C)CO)C(=O)c2cc(C#Cc3cccc(F)c3)cnc2O[C@@H]1CN(C)C(=O)C1CCCCC1	·	·	-13	·	·
CCC(=O)N1CCC2(CC1)CN(C(=O)NC1CCCC1)[C@@H](CO)c1c2c2ccc(OC)cc2n1C	·	·	2	·	·
O=C(Nc1nc2ccccc2s1)c1cnccn1	-86	-155	·	-70	-40
Cc1oc2cc3oc(=O)c(CCC(=O)N4CCC(C(=O)O)(c5ccccc5)CC4)c(C)c3cc2c1C	16	17	3	11	3
O=c1[nH]c(=O)n(C2C[C@H](O)[C@@H](CO)O2)cc1C(F)(F)F (some centres undefined)	75*	-29	-3	73*	-6
CN1CCC(N(C)C(=O)/C=C/c2cn(-c3ccccc3)nc2-c2cccs2)CC1	-6	11	78*	-2	-18
O=[N+]([O-])c1ccc2nc(NN=Cc3ccc(O)cc3)sc2c1	-29	-39	105*	-28	-3
COc1cccc(-c2nnc3n2N=C(C(C)(C)C)CS3)c1	67*	46	·	66*	73*
CNc1cc(-c2ccc(OC)c(OC)c2)ncn1	-49	-72	-56	-104	-99
O=[N+]([O-])c1cccc(C=NNc2ccc3ccccc3n2)c1O	42	3	81*	40	19
N#Cc1ccc(/C=C/C(=O)c2cccnc2)cc1	3	2	81*	10	-14
CCCNC(=O)Nc1ccc2c(c1)C(=O)N(C)C[C@@H](OC)[C@H](C)CN(CCC(F)(F)F)[C@H](C)CO2	·	·	-4	·	·
C[C@@H]1CCCCO[C@H](CN(C)Cc2ccc(C(F)(F)F)cc2)[C@@H](C)CN([C@H](C)CO)C(=O)c2cc(NC(=O)CCCCCC(=O)Nc3ccccc3N)ccc2O1	·	·	-18	·	·
Cc1nc2sc(-c3ccccc3)cc2c(=O)n1N	-67	-135	81*	-26	-29
Cn1nnnc1Sc1ncnc2scc(-c3cccc(F)c3)c12	7	-13	83*	32	47
O=S(=O)(Nc1cc(Sc2cccc3cccnc23)c(O)c2ccccc12)c1ccccc1	·	·	·	·	95*
C=C1C(=O)[C@@]23[C@H](O)C[C@@H]4C(C)(C)CC[C@H](O)[C@]4(C)[C@@H]2C[C@H](O)[C@@H]1[C@H]3O	12	27	35	-4	50
CC(C(=O)NCc1ccccc1)n1c(CSCCOc2ccccc2)nc2ccccc21 (centres undefined)	·	0	18	·	3
Cc1ccc2nc(-c3ccc(N)cc3)sc2c1	-96	-118	82*	-77	-51
O=C(/C=C/c1cccnc1)/C=C/c1cccnc1	-51	37	15	-12	52*
SMILES	NCOA1 inh	LRH-1 inv ag	LGR2 inh	NCOA3 inh	NCOA2 inhibitor
Cc1ccc(Nc2nc(N)c3ccccc3n2)cc1Cl	-82	-119	72*	-111	-68
CCCCCCn1c(=O)[nH]c2c(c1=O)CCC2	-2	-11	·	11	12
O=C(NC(=O)c1ccccc1)Nc1ccccn1	-7	-7	89*	-17	44
C#CCN(C[C@@H]1[C@@H](OC(=O)NCCCCCC)[C@@H](OC(=O)NCCCCCC)Cn2c(=O)ccc(=O)n21)S(=O)(=O)c1ccc(C)cc1	27	34	?	54	26
O=C(c1cc(-c2ccc(Cl)cc2Cl)on1)N1CCCC1	-70	-120	75*	-109	-1
Cc1cccc(/C=C/C(=O)c2ccc([N+](=O)[O-])o2)c1	-3	23	101*	7	2
CC(C)CCn1cnc2c(oc3nc4c(cc32)CCCC4)c1=O	-78	-145	68*	-75	-35
COC(=O)c1cc(=O)n(Cc2ccco2)c(=Nc2ccc(F)cc2)s1	7	20	·	-7	·
COc1ccc2c3c(n(C)c2c1)[C@H](CO)N(CC1CC1)CC31CN(C(=O)Nc2ccccc2)C1	·	·	-16	·	·
Cc1ccc(NC(=O)C(=O)Nc2ccccn2)cc1	-43	-147	93*	-7	-15
O=C1c2cccnc2-c2ncccc21	-4	10	·	25	-17
CCOC(=O)c1ccc(NC(=O)COc2ccc(CNCCO)cc2OCC)cc1	-8	11	-10	7	-5
O=C1/C(=C/c2ccco2)SC(=S)N1C1CCS(=O)(=O)C1 (centres undefined)	-5	6	55*	24	23
CCN(CC)c1nc(C=Cc2ccc(N(C)C)cc2)c2nccnc2n1	-7	12	35	1	66*
Cc1noc(C)c1NC(=O)N(C)C[C@@H]1Oc2ccc(NS(=O)(=O)c3c(C)noc3C)cc2C(=O)N([C@@H](C)CO)C[C@H]1C	·	·	-10	·	·
O=C1/C(=C/c2cccnc2)CC/C1=C\c1cccnc1	-36	11	8	8	9
Cc1ccc(-c2cc(-c3ccccc3)no2)cc1	-116	-125	57*	-101	-76
Cc1noc(C)c1NC(=O)N(C)C[C@@H]1Oc2ccc(NC(=O)CCCCCC(=O)Nc3ccccc3N)cc2C(=O)N([C@H](C)CO)C[C@@H]1C	·	·	1	·	·
COc1cccc(C(NC(C)=O)c2ccc3cccnc3c2O)c1 (centres undefined)	20	76*	11	26	26
Cc1cccc(CS(=O)(=O)c2ncc(Cl)c(C(=O)Nc3nnc(C(C)C)s3)n2)c1	-8	23	·	14	·
CC(C)c1cn(CC[C@@H]2CC[C@@H](NS(=O)(=O)c3ccc(Cl)cc3)[C@H](CO)O2)nn1	·	·	6	·	·
O=c1c2ccccc2nc(N/N=C/c2c(O)ccc3ccccc23)n1O	67*	84*	·	74*	18
CC1CCC(C(C)C)C(OC(=O)Cn2c(-c3ccc(Br)cc3)[n+](C)c3ccccc32)C1 (centres undefined)	3	-3	78*	9	16
CCCOc1ccc(C2NC(=O)NC2=O)cc1 (centres undefined)	-21	19	-4	1	-14
CC(C)c1ccc2c(c1)C(N1CCNCC1)Cc1ccc(F)cc1S2 (centres undefined)	·	·	104*	·	6
COC(=O)c1cc(=O)n(CCc2ccc(OC)c(OC)c2)c(=Nc2ccc(F)c(Cl)c2)s1	-7	10	55*	11	-10
Cc1ccc(S(=O)(=O)CC(=O)Nc2ccccn2)cc1	-2	-9	6	-6	-9
CN(C)c1ccc(C=c2c3ccccc3n3c2cc(-c2ccccc2)[n+]3C)cc1	65*	91*	91*	83*	-29
CCCCC(=O)NC(c1ccccc1)c1ccc2cccnc2c1O (centres undefined)	40	89*	27	66*	-11
NCC(=O)Nc1ccc(Cl)cc1C(=O)c1ccc[nH]1	53	59	18	51	56*
